Assay results as given in PubChem BioAssay (Tox21).
Records with an inconclusive call do not appear. Values without a mark were called inactive. Calls follow the shape of the dose curve; as a rule, active = well fitted activation curve with a large enough effect in the repeat runs; inconclusive = weak or mixed curves; inactive = flat fitted curve, though single readings scatter.

test: A CellTox Green Cytotoxicity Assay to monitor cytotoxicity in HEK293 cells - 32 hour (AID 1224881); settings: CellTox Green fluorescence; series mostly up to 76.8 µM; cytotoxicity increase: at the top concentration; also: nearly all actives have a fitted effect of over 40% in size
Outline: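 Read-out: fluorescence of a cell-impermeant cyanine dye staining DNA of dead cells, proportional to cytotoxicity. HEK293, 600 cells/well with reagent, compound (23 nL DMSO) added after 5 h; reads at 0, 8, 16, 24, 32, 40 h.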
% is scaled to controls: 0 for no effect and ±100 for the full control effect.

SMILES | cytotoxicity increase
CC[C@H]1OC(=O)[C@H](C)[C@@H](O[C@H]2C[C@@](C)(OC)[C@@H](O)[C@H](C)O2)[C@H](C)[C@@H](O[C@@H]2O[C@H](C)C[C@H](N(C)C)[C@H]2O)[C@](C)(O)C[C@@H](C)CN(C)[C@H](C)[C@@H](O)[C@]1(C)O | -6.03% [at 35.3 µM]
NC(=O)CCCCC(N)=O | -1.06%
CCCCCCCCCCCCCOC(=O)CCSCCC(=O)OCCCCCCCCCCCCC | 13.9% [at 15.8 µM]
